Results published in PubChem BioAssay (NCI).
Compounds without any hit were thinned out: in the full panel of roughly 79,000, 15% have a hit. Calls of active or inactive are those of the source. Rule as the data show it: active = growth inhibition above about 70%; inactive = the rest.

Experiments:
[1] = NCI Yeast Anticancer Drug Screen. Data for the rad50 strain (AID 155);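 also: 0% = growth of vehicle-only cultures of the same strain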; settings: S. cerevisiae rad50 strain growth inhibition; at 50.0 µM; hits give high values
Summary of the method: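 Compounds were tested on a yeast strain with an engineered DNA damage repair alteration; the reported value is growth inhibition normalised to vehicle treatment.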

[2] = NCI Yeast Anticancer Drug Screen. Data for the mec2-1 strain (AID 157); settings: S. cerevisiae mec2-1 strain, at 50.0 µM, hits give high values
Summary of the method: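 Test agents were screened against the mec2-1 yeast strain, with defined DNA repair or cell cycle alteration. Growth was scored as inhibition against vehicle-only controls.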

[3] = NCI Yeast Anticancer Drug Screen. Data for the sgs1 mgt1 strain (AID 161);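 also: 0% = growth of cultures given vehicle only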; settings: S. cerevisiae sgs1 mgt1 strain, at 50.0 µM, hits give high values
Summary of the method: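 Test agents were incubated with a DNA-repair-mutant yeast strain. Growth was then read and compared against vehicle-treated controls.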

[4] = NCI Yeast Anticancer Drug Screen. Data for the cln2 rad14 strain (AID 165);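 also: 0% = growth equal to vehicle treated cultures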; settings: S. cerevisiae cln2 rad14 strain, at 50.0 µM, hits give high values
Summary of the method: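 Growth of compound-exposed yeast (cln2 rad14 genotype) measured and expressed as inhibition relative to vehicle.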

[5] = NCI Yeast Anticancer Drug Screen. Data for the bub3 strain (AID 167); settings: S. cerevisiae bub3 mutant strain, at 50.0 µM, hits give high values
Summary of the method: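 Growth of a checkpoint-deficient yeast mutant is measured after compound exposure. Values represent inhibition relative to vehicle.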

[6] = NCI Yeast Anticancer Drug Screen. Data for the mlh1 rad18 strain (AID 175); settings: S. cerevisiae mlh1 rad18 strain growth inhibition; at 50.0 µM; hits give high values
Summary of the method: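 In this whole-cell yeast screen, a strain with altered DNA damage repair is challenged with compound, and its growth is measured against matched vehicle-treated controls.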

Measured: growth inhibition

CCOc1cccc(N(CC)CC)c1
inactive: [1] 33.9% | [2] 2.05% | [3] -20% | [4] -64.5% | [5] -14.2% | [6] 13.4%

C=C(C)C(=O)Nc1ccc(NS(=O)(=O)c2ccc(C(C)CC)cc2)c(O)c1 (stereo unspecified)
inactive: [1] 9.3% | [2] -8.7% | [3] 18.1% | [4] 35.5% | [5] 14.9% | [6] 1.2%

Cc1ccc(/C=C/C(=O)c2sc(-n3nc(-c4ccccc4)cc3-c3ccccc3)nc2C)cc1
inactive: [1] -2.3% | [2] -6.85% | [3] -29.9% | [4] 5.6% | [5] 20.1% | [6] -7.4%

CCCCCCCCCCCCP(=O)(O)O
inactive: [1] -8.2% | [2] -24.1% | [3] -19.9% | [4] -9.65% | [5] 6.35% | [6] -10.9%

OCC(O)C(O)C(O)C(O)CNC(CO)(CO)CO (stereo unspecified)
inactive: [1] 9.9% | [2] 13.3% | [3] 18.6% | [4] -1.45% | [5] 16.6% | [6] 27.5%

CCSc1nc(C)nc2c1cnn2-c1ccccc1
inactive: [1] -0.1% | [2] -6.7% | [3] -2.65% | [4] -35.6% | [5] -13.8% | [6] 1.95%

O=C(Nc1cccc(O)c1)C(O)C(O)C(O)C(O)CO (stereo unspecified)
inactive: [1] -10.8% | [2] 14.4% | [3] 18.2% | [4] 10.6% | [5] 9.05% | [6] 10.9%

CC(=O)c1c(P(=O)(OC(C)C)OC(C)C)nn(-c2ccc([N+](=O)[O-])cc2)c1C
inactive: [1] 59.1% | [2] 20.1% | [3] 22.1% | [4] -0.95% | [5] 14.2% | [6] 32.2%

CCCOC(=O)CCCCC(=O)OCCC
inactive: [1] 11.6% | [2] 17.9% | [3] -8.65% | [4] -4% | [5] 0.85% | [6] 11.9%

CCCCCCCCCCCC(=O)OCCS(=O)(=O)CCOC(=O)CCCCCCCCCCC
inactive: [1] 30% | [2] 4.35% | [3] -1.2% | [4] -23.9% | [5] 15.4% | [6] 22.2%

CCOC(=O)CC1(O)C(=O)N(Cc2ccccc2)c2ccccc21 (stereo unspecified)
inactive: [1] 15.6% | [2] -0.15% | [3] 7.55% | [4] 0.4% | [5] 19.8% | [6] -15.1%

C=CCSc1nc2ccc(NC(C)=O)cc2s1
inactive: [1] 42.8% | [2] 10.2% | [3] 7.8% | [4] 19.3% | [5] 20% | [6] 16.7%

CCCCCC/C=C\CCCCCCCCCc1cccc(OC)c1O
inactive: [1] 18.4% | [2] 6.65% | [3] -4.3% | [4] 14.5% | [5] 7.8% | [6] 11.7%

O=C(c1ccccc1)C1Nc2ccccc2CO1 (stereo unspecified)
inactive: [1] -5% | [2] -13.3% | [3] -13.5% | [4] -23.4% | [5] -1.6% | [6] 28.9%

FC(F)(F)c1nn2c(c(-c3ccccc3)c(-c3ccccc3)c3ccccc32)c1C(F)(F)F
inactive: [1] 32.9% | [2] 11.2% | [3] 28.9% | [4] 25.6% | [5] -4.4% | [6] 31.8%

Cc1nc2ccccc2c(=O)n1NC(=S)Nc1ccccc1
inactive: [1] -40.9% | [2] -57.1% | [3] -41.5% | [4] 7.85% | [5] -32.4% | [6] -59.5%

CCN(CC)CCOC(=O)c1ccc(Cl)c(Cl)c1
inactive: [1] 13.8% | [2] -5.9% | [3] 19.9% | [4] -46.3% | [5] -6.6% | [6] -9.4%

C1=C(c2ccccc2)N(c2ccccc2)N=C(c2ccccc2)C1
inactive: [1] 0.85% | [2] -19.7% | [3] 6% | [4] -10.4% | [5] -1.65% | [6] 18.6%

COC(=O)C(/C(=N/N)C(=O)Nc1cccc(O)c1)c1nc2ccccc2[nH]c1=O (stereo unspecified)
inactive: [1] -39.1% | [2] -7.65% | [3] -42% | [4] -15.2% | [5] -39.1% | [6] -34.4%

O=C(OCCCCO)c1cc([N+](=O)[O-])cc([N+](=O)[O-])c1
inactive: [1] -12.8% | [2] 13.9% | [3] 0.1% | [4] 0.7% | [5] 12.1% | [6] -27.9%

CCn1c2ccccc2c2cc(N)c(N=Nc3ccc(-c4ccc(N)c(OC)c4)cc3OC)cc21
inactive: [1] 31.4% | [2] 0.65% | [3] 27.6% | [4] 28.8% | [5] -4% | [6] 29.8%

O=C1C(CO)=C[C@H](O)[C@H]2O[C@@H]12
inactive: [1] -4.3% | [2] 0.3% | [3] -9.45% | [4] 7.85% | [5] 8.65% | [6] -29.4%

COc1ccc(/C=N/NC(=O)C(=O)Nc2ccc(Cl)c([N+](=O)[O-])c2)cc1OC
inactive: [1] 2.15% | [2] -20.9% | [3] -0.65% | [4] 2.85% | [5] -4.1% | [6] -6.4%

Cc1cc(N)ccc1[N+](=O)[O-]
inactive: [1] 2.2% | [2] 31% | [3] 9% | [4] -29.1% | [5] 11.7% | [6] 1.75%

CC(C)COC1=CC(=O)c2ccccc2C1=O
inactive: [1] 16.4% | [2] 17.4% | [3] 18.6% | [4] -1.05% | [5] 35% | [6] -7%

CC(C)CCCC(C)C1CCC2C3CC=C4CC(P(=O)(c5ccccc5)c5ccccc5)CCC4(C)C3CCC12C (stereo unspecified)
inactive: [1] 10.3% | [2] -9.9% | [3] -6.05% | [4] -10.5% | [5] 5.75% | [6] -12.1%

O=C(O)/C(=C/c1ccccc1[N+](=O)[O-])c1ccccc1
inactive: [1] 40.1% | [2] -16.1% | [3] 20.5% | [4] 17.5% | [5] -8.85% | [6] -12.7%

COc1cccc(/C=C2/Sc3sc(C(C)=O)c(C)[n+]3C2=O)c1O
inactive: [1] -15.9% | [2] -1.55% | [3] 8.7% | [4] -2.05% | [5] -4.55% | [6] -9.6%

NCCC(=O)O
inactive: [1] 5.95% | [2] 14.9% | [3] -8.25% | [4] 12.1% | [5] -13.8% | [6] 16.9%

CCC(c1ccc(C(C)=O)c(O)c1)C(CC)c1ccc(C(C)=O)c(O)c1 (stereo unspecified)
inactive: [1] 9.65% | [2] 9.75% | [3] 22.6% | [4] 8.7% | [5] 2.8% | [6] 30.4%

CC1CCCN(C(=O)/C=C/c2ccccc2)C1 (stereo unspecified)
inactive: [1] 9.25% | [2] -19.2% | [3] -6.45% | [4] -45.8% | [5] 6.3% | [6] -3.8%

CCOc1cc2c(cc1OC)c[n+](C)c1c3cc(OC)c(OC)cc3ccc21
inactive: [1] 22.5% | [2] 10.9% | [3] 15% | [4] -2.1% | [5] -6.05% | [6] 14.6%

CO[C@@]12CC(=O)/C(=C(O)\C=C\c3ccccc3)C(=O)[C@]1(OC)Cc1ccccc1O2
inactive: [1] 35.1% | [2] 31.9% | [3] 33.6% | [4] 18.6% | [5] 34.2% | [6] 24.6%

O=C1C2CSCN2C(=O)C2CSCN12 (stereo unspecified)
inactive: [1] 5% | [2] 4.45% | [3] 5.7% | [4] 12.1% | [5] 8.8% | [6] 4.5%

NNC(=O)/C(NC(=O)c1ccccc1)=C(\N)c1cccc([N+](=O)[O-])c1
inactive: [1] -34.4% | [2] -30.4% | [3] 11.7% | [4] 3.25% | [5] -13.1% | [6] 0.9%

C=CCOC(=O)CC(O)(CC(=O)OCC=C)C(=O)OCC=C
inactive: [1] -3.4% | [2] -17.9% | [3] -11.8% | [4] -35.5% | [5] -6.4% | [6] -12.2%

C=C(C)C1Cc2c(cc(OC)c3c(=O)c4cccc(O)c4oc23)O1 (stereo unspecified)
inactive: [1] 43.1% | [2] 15.4% | [3] -1.95% | [4] 25.4% | [5] -20.2% | [6] -21.4%

c1ccc(/C2=C(\c3ccccc3)CSSSSC2)cc1
active: [6] 89%
inactive: [1] 68.5% | [2] 48.4% | [3] 45.4% | [4] 43.2% | [5] 62.9%

Cc1ccc(NC(=O)Nc2ccccc2Cl)cc1Cl
inactive: [1] 12.6% | [2] 17.5% | [3] 6.1% | [4] -20.4% | [5] 4.75% | [6] -4.55%

O=C(Nc1ccccc1)C1CC=C2CCC3OC(=O)C1C23 (stereo unspecified)
inactive: [1] -11.4% | [2] -16.7% | [3] -23.4% | [4] -16% | [5] -14.7% | [6] -18.1%

Nc1ccn(C2CC(F)C(CO)O2)c(=O)n1 (stereo unspecified)
inactive: [1] 19.6% | [2] 11.2% | [3] 17.2% | [4] 1.5% | [5] 7% | [6] -1.8%
